# Laboratory results published in the supplement of paper PMC3414501.
# Counter-ions that a name gives are not always drawn.
# How the values were obtained:
# [1] = system: S. cerevisiae SK1 pCDA2-eGFP (USY613), sporulating; assay: CDA2-GFP sporulation assay sensitivity score (z-score vs DMSO controls); higher = stronger inhibition of sporulation, active = hit call of the paper;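 note: active if sensitivity score above 5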
# [2] = system: S. cerevisiae NKY1551 his4x/his4B, sporulating; assay: HIS4 meiotic recombination assay sensitivity score (z-score vs DMSO controls); higher = stronger inhibition of sporulation/recombination, active = hit call of the paper;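 note: active if sensitivity score above 5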
# [3] = system: S. cerevisiae AD1-9 (efflux-pump deficient), vegetative growth in YPD; assay: growth sensitivity score (doubling time z-score vs DMSO controls); higher = slower growth, strongly negative scores also mark growth inhibition (complete suppression), active = hit call of the paper
# In short: (§1)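 Yeast (Saccharomyces cerevisiae BY4741 and AD1-9) was grown in rich medium in microtiter plates from a starting OD600 of 0.065, with optical density read every 15 min over 24 hours. The growth sensitivity score was the difference between compound and solvent-only means, divided by the solvent-only standard deviation. Every experiment had eight solvent-only wells.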
# [4] = system: S. cerevisiae BY4741 (wild-type), vegetative growth in YPD; assay: as above
# In short: as §1
Structure (SMILES),CDA2-GFP sporulation assay sensitivity score [1],HIS4 meiotic recombination assay sensitivity score [2],growth sensitivity score [3],growth sensitivity score [4]
"O=c1[nH]cnc2c1ncn2[C@H]1CC[C@@H](CO)O1 [Didanosine] (stock concentration (mM, diluted 1:100): 10.1)",-0.63 (inactive),0.35 (inactive),-1.72 (inactive),-1.9 (inactive)
"CN(C)CCOC(C)(c1ccccc1)c1ccccn1 (configuration not stated) [Doxylamine succinate] (stock concentration (mM, diluted 1:100): 10)",-0.3 (inactive),1.01 (inactive),-0.68 (inactive),1.39 (inactive)
"CN1CCCC(n2nc(Cc3ccc(Cl)cc3)c3ccccc3c2=O)CC1 (configuration not stated) [Azelastine hydrochloride] (stock concentration (mM, diluted 1:100): 9.1)",0.63 (inactive),10.7 (active),11 (active),0.19 (inactive)
"N#Cc1ccc(C(c2ccc(C#N)cc2)n2cncn2)cc1 [Letrozol] (stock concentration (mM, diluted 1:100): 10)",1.08 (inactive),-0.01 (inactive),20.4 (active),-0.45 (inactive)
"CC(C)NCC(O)c1ccc(NS(C)(=O)=O)cc1 (configuration not stated) [Sotalol hydrochloride] (stock concentration (mM, diluted 1:100): 8.8)",-0.03 (inactive),-0.43 (inactive),-0.51 (inactive),-1.04 (inactive)
"CC(=O)CCCCn1cnc2c1c(=O)n(C)c(=O)n2C [Lomifylline] (stock concentration (mM, diluted 1:100): 10)",-2.21 (inactive),-1.26 (inactive),-0.96 (inactive),0.79 (inactive)
"CN1[C@@H]2CC[C@H]1C[C@@H](OC(=O)c1c[nH]c3ccccc13)C2 [Tropisetron hydrochloride] (stock concentration (mM, diluted 1:100): 7.7)",1.1 (inactive),0.82 (inactive),-2.07,-0.89 (inactive)
"CC#C[C@]1(O)CC[C@H]2[C@@H]3CCC4=CC(=O)CCC4=C3[C@@H](c3ccc(N(C)C)cc3)C[C@@]21C [Mifepristone] (stock concentration (mM, diluted 1:100): 10)",9.91 (inactive),2.99 (inactive),172 (active),-2.51
"CC(Cc1ccccc1)(NC(=O)CN)c1ccccc1 (configuration not stated) [Remacemide] (stock concentration (mM, diluted 1:100): 10)",2.76 (inactive),-1.04 (inactive),4.61 (active),-0.78 (inactive)
"CCN1CCN(c2cc3c(cc2F)c(=O)c(C(=O)O)cn3C2CC2)CC1 [Enrofloxacin] (stock concentration (mM, diluted 1:100): 10)",2.66 (inactive),1.36 (inactive),37.5 (active),3.15 (active)
"O=C1CCc2ccc(OCCCCN3CCN(c4cccc(Cl)c4Cl)CC3)cc2N1 [Aripiprazole] (stock concentration (mM, diluted 1:100): 10)",-0.09 (inactive),-1.42 (inactive),18.5 (active),117 (active)
"COc1cc(/C=C/c2ccc(O)cc2)cc(OC)c1 [Pterostilbene] (stock concentration (mM, diluted 1:100): 10)",-2.39 (inactive),-0.31 (inactive),–,–
"CC(C)(C)NC(=O)[C@@H]1C[C@@H]2CCCC[C@@H]2CN1C[C@@H](O)[C@H](Cc1ccccc1)NC(=O)[C@H](CC(N)=O)NC(=O)c1ccc2ccccc2n1 [Saquinavir mesylate] (stock concentration (mM, diluted 1:100): 8.8)",-0.34 (inactive),-1.67 (inactive),-2.2,2.5 (active)
"Nc1[nH]c(=O)ncc1F [5-Fluorocytosine] (stock concentration (mM, diluted 1:100): 10.5)",0.12 (inactive),-1.29 (inactive),36.6 (active),54.5 (active)
"COC(=O)Nc1nc2cc(C(=O)c3ccc(F)cc3)ccc2[nH]1 [Flubendazole] (stock concentration (mM, diluted 1:100): 10)",0.4 (inactive),-2.01 (inactive),12.3 (active),2.6 (active)
"O=C1C(c2c(O)[nH]c3ccccc23)=Nc2ccccc21 [Indarubicin] (stock concentration (mM, diluted 1:100): 10)",9.61 (inactive),-1.36 (inactive),-1.23 (inactive),-1.62 (inactive)
